# “And” between values parts separate entries of the source, which are not always exact repeats. Equal entries are not always repeated. Inconclusive results are not listed. Entries that show only a call come without a potency. Where a structure was tested more than once in an assay, its records may differ in their call. The source made the active and inactive calls. Calls come from the whole dose curve; as a rule, active = well fitted curve in the direction sought with a large enough effect; inconclusive = small, poorly fitted or top-dose-only effect, or another doubt; inactive = no such curve, though single readings can be large; an effect the other way counts as inactive or inconclusive.
# Tests used:
# [1] = biological target: Glutathione peroxidase 1 (Homo sapiens) (UniProt P07203); assay: Primary qHTS Assay for Inhibitors of Recombinant Selenoprotein Glutathione Peroxidase 1 (GPX1) (AID 1845191); note: nearly all actives have a fitted effect of over 65% in size; note: potency is the fitted concentration of half-maximal effect
# In short: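 GR-coupled readout: NADPH consumption tracked by fluorescence, ex 340/em 450 nm, at t=0 and after 15 min at RT. Final mix 10 nM GPX1, 1 mM GSH, 0.5 mM CHP, 0.5 mM NADPH, 100 nM GR, 0.01% BSA, following 30 min enzyme–compound preincubation.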
# [2] = biological target: Metallo-beta-lactamase type 2 (Klebsiella pneumoniae) (UniProt C7C422); assay: qHTS to identify inhibitors of the New Delhi Metallo-beta-lactamase (NDM): assay validation screen against the NCATS LOPAC Collection (AID 1794843);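 note: nitrocefin turnover by NDM-1 measured as 485 nm absorbance at plateau; series mostly up to about 38 µM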
# In short: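 NDM-1 at 2 nM final in 50 mM HEPES pH 7.0 with 1 uM ZnSO4 and 0.01% Tween20 was preincubated with library compounds in DMSO. Nitrocefin (50 uM stock) was then added, and absorbance at 485 nm was read at the kinetic plateau.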
# [3] = biological target: Phospholipid hydroperoxide glutathione peroxidase GPX4 (Homo sapiens) (UniProt P36969); assay: Primary qHTS Assay for Inhibitors of Recombinant Selenoprotein Glutathione Peroxidase 4 (GPX4) (AID 1845192); note: nearly all actives have a fitted effect of over 65% in size; for activity change, negative = inhibition: series mostly up to about 50 µM
# In short: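 Steps: GPX4 plus compound, 30 min RT; add GR/GSH/NADPH master mix; start with cumene hydroperoxide; read 340/450 nm fluorescence at 0 and 15 min. Finals were 200 nM GPX4, 1 mM GSH, 0.5 mM CHP, 0.5 mM NADPH, 100 nM GR.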
# Chain of Phospholipid hydroperoxide glutathione peroxidase GPX4 (Homo sapiens) (P36969 whole entry, looked up): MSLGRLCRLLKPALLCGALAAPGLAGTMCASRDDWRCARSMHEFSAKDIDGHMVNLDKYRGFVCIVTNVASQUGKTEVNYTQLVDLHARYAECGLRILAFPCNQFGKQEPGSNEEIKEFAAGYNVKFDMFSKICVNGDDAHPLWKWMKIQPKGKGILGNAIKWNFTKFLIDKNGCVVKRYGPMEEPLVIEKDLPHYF
# Chain of Metallo-beta-lactamase type 2 (Klebsiella pneumoniae) (C7C422 whole entry, looked up): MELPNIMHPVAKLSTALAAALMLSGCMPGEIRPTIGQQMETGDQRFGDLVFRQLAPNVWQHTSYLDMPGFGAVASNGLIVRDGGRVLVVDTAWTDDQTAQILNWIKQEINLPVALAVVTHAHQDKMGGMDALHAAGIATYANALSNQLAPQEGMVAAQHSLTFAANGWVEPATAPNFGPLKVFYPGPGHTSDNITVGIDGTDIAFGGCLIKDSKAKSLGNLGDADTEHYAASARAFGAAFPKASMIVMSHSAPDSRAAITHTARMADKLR
# Chain of Glutathione peroxidase 1 (Homo sapiens) (P07203 whole entry, looked up): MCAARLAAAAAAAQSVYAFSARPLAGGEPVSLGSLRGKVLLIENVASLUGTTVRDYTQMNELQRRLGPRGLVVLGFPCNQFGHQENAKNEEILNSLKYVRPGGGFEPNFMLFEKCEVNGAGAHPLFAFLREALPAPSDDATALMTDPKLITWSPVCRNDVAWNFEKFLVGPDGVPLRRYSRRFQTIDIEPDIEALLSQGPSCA
structure (smiles),measurement,setting,value
CCOC(=O)[C@H](CCc1ccccc1)N[C@@H](C)C(=O)N1C(=O)N(C)C[C@H]1C(=O)O,Potency,[1],inactive
C[C@@H]1CN(c2c(F)c(F)c3c(=O)c(C(=O)O)cn(C4CC4)c3c2F)C[C@H](C)N1,Potency,[1],inactive
CC(C)C(=O)c1c(C(C)C)nn2ccccc12,outcome,[2],inactive
same,Potency,[1],inactive
same,Potency,[3],inactive
O=C(CCCN1CCN(c2ccccn2)CC1)c1ccc(F)cc1,Potency,[1],inactive
C=Cc1c(C)c2cc3[nH]c(cc4nc(cc5nc(cc1[nH]2)C(C)=C5CCC(=O)O)C(CCC(=O)O)=C4C)c(C)c3C=C,outcome,[2],inactive
same,Potency,[3],inactive
CC(C)c1c(C(=O)Nc2ccccc2)c(-c2ccccc2)c(-c2ccc(F)cc2)n1CC[C@@H](O)C[C@@H](O)CC(=O)O,outcome,[2],inactive
same,Potency,[1],inactive
same,Potency,[3],inactive
CC(CN(C)C)CN1c2ccccc2CCc2ccccc21 (stereo not given),outcome,[2],inactive
same,Potency,[1],inactive
same,Potency,[3],inactive
COc1ccc(Cl)cc1C(=O)NCCc1ccc(S(=O)(=O)NC(=O)NC2CCCCC2)cc1,outcome,[2],inactive
same,Potency,[1],inactive
same,Potency,[3],inactive
NC(CSCC(=O)O)C(=O)O (stereo not given),Potency,[1],inactive
Nc1ncnc2c1ncn2[C@@H]1O[C@H](CO)[C@@H](O)[C@H]1O,outcome,[2],inactive
same,Potency,[1],inactive
same,Potency,[3],inactive
CN1CCN(C2Cc3ccccc3Sc3ccc(Cl)cc32)CC1 (stereo not given),outcome,[2],inactive
same,Potency,[1],inactive
same,Potency,[3],inactive
Oc1ccc(C(O)CNCCCCCCNCC(O)c2ccc(O)c(O)c2)cc1O (stereo not given),Potency,[1],inactive
CC(=O)c1ccc2c(c1)N(CCCN(C)C)c1ccccc1S2,outcome,[2],inactive
same,Potency,[1],inactive
same,Potency,[3],inactive
CSc1ccc2c(c1)N(CCC1CCCCN1C)c1ccccc1S2 (stereo not given),outcome,[2],inactive
same,Potency,[3],inactive
C[C@H]1O[C@@H](n2cc(F)c(=O)[nH]c2=O)[C@H](O)[C@@H]1O,outcome,[2],inactive
same,Potency,[1],inactive
same,Potency,[3],inactive
CCN(CC)CCNC(=O)c1c(C)[nH]c(/C=C2\C(=O)Nc3ccc(F)cc32)c1C,outcome,[2],inactive
same,Potency,[1],inactive
same,Potency,[3],inactive
CNCCC(Oc1ccc(C(F)(F)F)cc1)c1ccccc1 (stereo not given),outcome,[2],inactive
same,Potency,[1],inactive
same,Potency,[3],inactive
CC(=O)NC(Cc1ccccc1)C(=O)O (stereo not given),Potency,[1],inactive
CN(C)CCC=C1c2ccccc2CCc2ccccc21,outcome,[2],inactive
same,Potency,[1],inactive
same,Potency,[3],inactive
NC1[C@H]2CN(c3nc4c(cc3F)c(=O)c(C(=O)O)cn4-c3ccc(F)cc3F)C[C@@H]12 (stereo not given in full),outcome,[2],inactive
same,Potency,[1],inactive
same,Potency,[3],inactive
CC(=O)OCC(=O)[C@@]1(O)CC[C@H]2[C@@H]3CCC4=CC(=O)CC[C@]4(C)[C@H]3C(=O)C[C@@]21C,outcome,[2],inactive
same,Potency,[1],inactive
same,Potency,[3],inactive
CN1CCOC(c2ccccc2)c2ccccc2C1 (stereo not given),Potency,[1],inactive
CC1=C(CC(=O)O)c2cc(F)ccc2/C1=C\c1ccc(S(C)(=O)=O)cc1,outcome,[2],inactive
same,Potency,[1],inactive
same,Potency,[3],inactive
O=C1N=C(O)CN1/N=C/c1ccc(-c2ccc([N+](=O)[O-])cc2)o1,outcome,[2],inactive
same,Potency,[1],inactive
same,Potency,[3],inactive
CC1=C(CC(=O)O)c2cc(F)ccc2/C1=C\c1ccc(S(C)=O)cc1 (stereo not given),outcome,[2],inactive
same,Potency,[1],inactive
same,Potency,[3],inactive
CCN(CC)CCNC(=O)c1cc(Cl)c(N)cc1OC,outcome,[2],inactive
same,Potency,[3],inactive
CC1=C(/C=C/C(C)=C/C=C/C(C)=C/C(=O)O)C(C)(C)CCC1,outcome,[2],inactive
same,Potency,[1],inactive
same,Potency,[3],inactive
NS(=O)(=O)c1cc2c(cc1Cl)NC(CSCc1ccccc1)=NS2(=O)=O,Potency,[1],inactive
COC(=O)C1=C(C)NC(C)=C(C(=O)OC)C1c1ccccc1[N+](=O)[O-],outcome,[2],inactive
same,Potency,[3],inactive
CN1CCC[C@@H]1Cc1c[nH]c2ccc(CCS(=O)(=O)c3ccccc3)cc12,outcome,[2],inactive
same,Potency,[1],inactive
same,Potency,[3],inactive
CCN(CC)C(=O)Nc1ccc(OCC(O)CNC(C)(C)C)c(C(C)=O)c1 (stereo not given),Potency,[1],inactive
NC(=O)NC(=O)Cc1ccccc1,Potency,[1],inactive
Cc1c(O)cccc1C(=O)N[C@@H](CSc1ccccc1)[C@H](O)CN1C[C@H]2CCCC[C@H]2C[C@H]1C(=O)NC(C)(C)C,outcome,[2],inactive
same,Potency,[1],inactive
same,Potency,[3],inactive
COCCOC(=O)C1=C(C)NC(C)=C(C(=O)OC/C=C/c2ccccc2)C1c1cccc([N+](=O)[O-])c1 (stereo not given),outcome,[2],inactive
same,Potency,[3],inactive
OCc1cc(C(O)CNCCCCCCOCCCCc2ccccc2)ccc1O (stereo not given),Potency,[1],inactive
same,Potency,[3],inactive
CCCCOC(=O)c1ccc(O)cc1,Potency,[1],inactive
same,Potency,[3],inactive
CCCCOc1cc(C(=O)OCCN(CC)CC)ccc1N,Potency,[1],inactive
COc1ccc2cc1Oc1cc3c(cc1OC)CC[N+](C)(C)[C@H]3Cc1ccc(cc1)Oc1c(OC)c(OC)cc3c1[C@@H](C2)[N+](C)(C)CC3,Potency,[1],inactive
same,Potency,[3],inactive
C[C@H]1O[C@H](O[C@H]2[C@H](O)[C@@H](O)[C@@H](O[C@H]3[C@H](O)[C@@H](O)[C@H](O)O[C@@H]3CO)O[C@@H]2CO)[C@H](O)[C@@H](O)[C@@H]1N[C@H]1C=C(CO)[C@@H](O)[C@H](O)[C@H]1O,Potency,[1],inactive
same,Potency,[3],inactive
CCn1cc(C(=O)O)c(=O)c2cnc(N3CCNCC3)nc21,Potency,[1],inactive
COc1ccc2c(c1)C(=O)N(CCc1ccc(S(=O)(=O)NC(=O)NC3CCCCC3)cc1)C(=O)C2(C)C,Potency,[1],inactive
same,Potency,[3],inactive
O=C1O[C@H](CO)[C@@H](O)[C@H](O)[C@H]1O,Potency,[1],inactive
same,Potency,[3],inactive
N[C@@H](CSCCCO)C(=O)O,Potency,[1],inactive
same,Potency,[3],inactive
CC1(C)[C@@H]2CC[C@@]1(C)C(=O)C2,Potency,[1],inactive
same,Potency,[3],inactive
CC[C@@]1(c2ccccc2)NC(=O)N(C)C1=O,Potency,[1],inactive
same,Potency,[3],inactive
O=C(O)CC(O)C(=O)O (stereo not given),Potency,[1],inactive
same,Potency,[3],inactive
CCCCN1CCCC[C@H]1C(=O)Nc1c(C)cccc1C,Potency,[1],inactive
same,Potency,[3],inactive
C[C@]12CC[C@@H]3c4ccc(O)cc4CC[C@H]3[C@@H]1CC[C@@H]2OC(=O)CCC1CCCC1,Potency,[1],inactive
same,Potency,[3],inactive
Cc1cc2c(cc1S(N)(=O)=O)S(=O)(=O)CCC2,Potency,[1],inactive
same,Potency,[3],inactive
C[C@@H](O)[C@H](N)C(=O)O,Potency,[1],inactive
same,Potency,[3],inactive
Oc1cccc(O)c1,Potency,[1],inactive
same,Potency,[3],inactive
CCOC(CN1CCN(CC(C)C(=O)c2ccccc2)CC1)c1ccccc1 (stereo not given),Potency,[1],inactive
same,Potency,[3],inactive
CC(O)COc1ccccc1 (stereo not given),Potency,[1],inactive
CC(=O)Oc1c(C)c(C)c2c(c1C)CC[C@@](C)(CCC[C@H](C)CCC[C@H](C)CCCC(C)C)O2,Potency,[1],inactive
CN(N=O)C(=O)N[C@@H]1[C@@H](O)[C@H](O)[C@@H](CO)O[C@@H]1O,Potency,[1],inactive
same,Potency,[3],inactive
O=C(O)[C@H](O)c1ccccc1,Potency,[1],inactive
same,Potency,[3],inactive
NC(=O)N/N=C/c1ccc([N+](=O)[O-])o1,Potency,[1],inactive
same,Potency,[3],inactive
CCCCC(CC)COC(=O)c1ccccc1O (stereo not given),Potency,[1],inactive
O=c1[nH]c(=O)c2[nH]c(=O)[nH]c2[nH]1,"activity, negative = inhibition",[1],-12.4% [at 9.52 µM] (inactive)
same,"activity change, negative = inhibition",[3],-16.1% [at 9.73 µM] (inactive)
CC(=O)CCC(=O)O,Potency,[1],inactive
same,Potency,[3],inactive
COc1ccc2[nH]c(S(=O)Cc3ncc(C)c(OC)c3C)nc2n1 (stereo not given),Potency,[1],9.04 µM (active) and inactive and 11.4 µM (active)
same,Potency,[3],inactive
Cc1cc(O)cc2c1O[C@](C)(CCC[C@H](C)CCC[C@H](C)CCCC(C)C)CC2,Potency,[1],inactive
same,Potency,[3],inactive
CCN(CC)CCNC(C(=O)OCCC(C)C)c1ccccc1 (stereo not given),Potency,[1],inactive
same,Potency,[3],inactive
Cn1cc[nH]c1=S,Potency,[1],inactive
same,Potency,[3],inactive
O=c1cc[nH]c(=O)[nH]1,Potency,[1],inactive
CS(=O)(=O)c1ccc([C@@H](O)[C@@H](CF)NC(=O)C(Cl)Cl)cc1,Potency,[1],inactive
same,Potency,[3],inactive
Nc1ccc(S(=O)(=O)NC(=O)c2ccccc2)cc1,Potency,[1],inactive
same,Potency,[3],inactive
NS(=O)(=O)c1cc2c(cc1C(F)(F)F)NC(Cc1ccccc1)NS2(=O)=O (stereo not given),Potency,[1],inactive
same,Potency,[3],inactive
Cc1cc(C(C#N)c2ccc(Cl)cc2)c(Cl)cc1NC(=O)c1cc(I)cc(I)c1O (stereo not given),Potency,[1],inactive
same,Potency,[3],inactive
CC(C)(C)C(=O)C(Oc1ccc(Cl)cc1)n1ccnc1 (stereo not given),Potency,[1],inactive
same,Potency,[3],inactive
CN(C)CCCN1c2ccccc2CCc2ccccc21,Potency,[1],inactive
same,Potency,[3],inactive
C/C(=C(\CCOP(=O)(O)O)SC(=O)c1ccccc1)N(C=O)Cc1cnc(C)nc1N,outcome,[1],inactive [at 4.49 µM]
same,outcome,[3],inactive [at 4.52 µM]
CC(=O)O[C@@]12CO[C@@H]1C[C@H](O)[C@@]1(C)C(=O)[C@H](O)C3=C(C)[C@@H](OC(=O)[C@H](O)[C@@H](NC(=O)OC(C)(C)C)c4ccccc4)C[C@@](O)([C@@H](OC(=O)c4ccccc4)[C@H]21)C3(C)C,Potency,[1],inactive
OCC(O)CN1CCN(c2ccccc2)CC1 (stereo not given),Potency,[3],inactive
CC(COc1ccccc1)NC(C)C(O)c1ccc(O)cc1 (stereo not given),Potency,[1],inactive
same,Potency,[3],inactive
O=Cc1ccccc1C=O,Potency,[1],inactive
same,Potency,[3],inactive
c1ccc(CN(CC2=NCCN2)c2ccccc2)cc1,Potency,[1],inactive
same,Potency,[3],inactive
